# Wnt bcat act: activates Wnt/beta-catenin signaling in a reporter cell assay; activator, plate reader; activation, % at 9.35 µM; actives 1.2% (n = 300,000); AID 743398; in the data active = activation above about 30%, passing the limit was not always enough; inconclusive = no clear call, values can overlap the other calls;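 note: 0% = neutral control wells and 100% = positive control wells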
# esBAF inh: SWI/SNF esBAF complex inhibition. mouse ES cells, Bmi1-luciferase knock-in reporter, 24 h; 100% = twice the neutral-well signal. reporter increase, % at 12.5 µM. actives 2% (n = 350,000). AID 602393; in the data active = activation above about 40%; inconclusive = no clear call, values can overlap the other calls;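 note: 0% = median of the plate's neutral control wells and 100% = double that signal; a rise in the Bmi1 reporter signal indicates esBAF inhibition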
# EWS-Fli inh: blocks EWS/Fli oncoprotein-driven transcription; A673 NR0B1-luciferase reporter, viability-normalised; inhibition, % at 12.6 µM; actives 0.67% (n = 350,000); AID 651661;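 active = mean inhibition of at least 50% after viability correction, with every replicate also passing that limit; inconclusive = mean reaches 50% but only one of two replicates passes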;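 note: firefly luciferase signal divided by Alamar Blue viability fluorescence both relative to DMSO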
# TRPM1 prom inh: reduces MITF-dependent TRPM1 promoter luciferase signal. SK-MEL-5 TRPM1 promoter luciferase, 24 h. inhibition, % at 12.5 µM. actives 0.83% (n = 330,000);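 active = mean inhibition across replicates of 60% or more, whatever share of single replicates reaches that level; inconclusive = some that reach 60%, reason not given; inactive = mean inhibition across replicates below 60%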
# MITF TRPM1 HTS: MITF TRPM1 promoter activation in melanoma cells. activation, % at 12.5 µM. AID 588334. SK-MEL-5 TRPM1-promoter luciferase, 24 h; % of positive control, neutral wells = 0. actives 0.75% (n = 300,000);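 active = mean activation of at least 80% with every replicate also reaching 80%; inconclusive = mean reaches 80% but some replicate falls short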;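 note: 0% = neutral control wells and 100% = parthenolide positive control wells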
# PAX8 inh HTS: PAX8 transcriptional activity inhibition. RMG-I TPO-luciferase reporter, SteadyGlo, 24 h. inhibition, % at 12.6 µM. actives 1.2% (n = 360,000);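 active = mean replicate inhibition at least 60% with every replicate also reaching 60%; inconclusive = only one of the two criteria is met; inactive = mean below 60% and not all replicates reaching 60%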;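 note: luciferase light reporting Pax8 driven TPO promoter activity; plate controls were median of neutral control wells for no effect and mitoxantrone controls for full effect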
# Ring1 derepress: confirmation of esBAF inhibitors: Ring1 de-repression in mouse ESCs; 550 tested, under 10 active; fold change at 33 µM; shares compounds with esBAF inh; mouse ESC E14, Ring1 mRNA RT-qPCR fold change;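 active = Ring1 gene expression raised more than 2-fold over untreated cells in both replicates at either tested dose; inconclusive = only one replicate above 2-fold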;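 note: Ring1 transcript normalised to actin housekeeping signal by TaqMan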
# Fgf4 repress: represses Fgf4 in mouse ESCs, confirming esBAF inhibition; shares compounds with esBAF inh; actives 4% (n = 550); Fgf4 expression fold change at 33 µM; mouse ESC E14, Fgf4 mRNA qPCR fold change; stronger effect = lower value; AID 743177;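 active = Fgf4 expression under 0.8 fold of control in both repeat measurements at one or both tested doses; inconclusive = under 0.8 fold in just a single repeat measurement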;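 note: Fgf4 transcript normalised to actin in duplex TaqMan qPCR; cells exposed to compound for 24 h before lysis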
# Bmi1 derepress: de-represses Bmi1 in mouse ESCs, confirming esBAF inhibition; shares compounds with esBAF inh; mouse ESE14 ES cells, Bmi1 mRNA qPCR fold; stronger effect = higher value; fold change at 33 µM; 550 tested, under 10 active; AID 743180;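 active = Bmi1 expression fold change above 6 at either tested concentration, seen in replicate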;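 note: higher fold means more Bmi1 de-repression and stronger esBAF inhibition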
# A549 tox SP: A549 cell cytotoxicity; shares compounds with esBAF inh; plate reader; cell viability change % (negative = cytotoxic), % at 25 µM, hits read low; 550 tested, under 10 active; AID 743188; call rule not given here
# HepG2 tox SP: HepG2 cell cytotoxicity at single point; AID 743189; plate reader; stronger effect = lower value; actives 4% (n = 550); activity change, negative = inhibition, % at 25 µM; shares compounds with esBAF inh; in the data active = activity change below about -50%
# HEK293 cytotox SP: HEK293 cell cytotoxicity at single point | shares compounds with esBAF inh | activity change, negative = inhibition, % at 25 µM, hits read low | actives 3% (n = 550) | plate reader; in the data active = activity change below about -38%, passing the limit was not always enough
# DNA binding: DNA binding small molecules; actives 2% (n = 640); salmon sperm DNA acridine orange fluorescence polarization; shares compounds with EWS-Fli inh; AC35, µM (series often up to 68 µM), for inactives: at the highest dose activity change, negative = DNA binding; AID 720586;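 active = fitted curve reaches a 35% signal fall AC35 below twice the sample's top valid tested dose, actives reach about 48 µM in these data; inactive = the rest, including activity in the rising direction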;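 note: lower polarization ratio signals compound binding to DNA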
# * = called active by the depositor; ? = inconclusive; nt = no result shown; ! = a repeat was not active. Rows were chosen to be rich in hits. Some 4% of all compounds tested hit in one or more screens of this group.
SMILES,Wnt bcat act,esBAF inh,EWS-Fli inh,TRPM1 prom inh,MITF TRPM1 HTS,PAX8 inh HTS,Ring1 derepress,Fgf4 repress,Bmi1 derepress,A549 tox SP,HepG2 tox SP,HEK293 cytotox SP,others
O=[N+]([O-])c1nn(-c2ccc3c(c2)OCCO3)n(O)c1=NC1CCCCCC1,nt,15,nt,-19,17,nt,nt,nt,nt,nt,nt,nt,
O=C([C@H]1[C@H](CO)[C@H]2Cn3c(ccc(C4=CCCC4)c3=O)[C@H]2N1Cc1nccs1)N1CCCCC1,nt,-5,1,nt,nt,nt,nt,nt,nt,nt,nt,nt,
COc1ccc(C=CC(=O)c2ccc([N+](=O)[O-])cc2)cc1,-1,0,-9,5,-4,-20,nt,nt,nt,nt,nt,nt,
CCNC(=O)c1cc2c(c(-c3cccc(-c4cccc(OC)c4)c3)n1)[C@H](CCO)N([S@@](=O)C(C)(C)C)C2,nt,-8,63*,nt,nt,49,nt,nt,nt,nt,nt,nt,DNA binding=-13%
O=C(NC1CCCCC1)c1n[nH]c2c1CC(c1ccccc1)CC2 (stereo not drawn),26,70*,-59,-62,61,-114,1.2,0.9,1.5,-5,-6,3,
O=C(O)c1ccc(N/N=C/c2cccc3nccnc23)cc1,23,65*,-51,-52,49,-25,1.2,0.85,1.8,-13,-29,6,
O=C(C[C@H]1CC[C@H]2[C@@H](COC[C@H](O)CN2Cc2cc(F)ccc2F)O1)N[C@H]1CCN(Cc2ccccc2)C1,nt,-3,5,nt,nt,4,nt,nt,nt,nt,nt,nt,
COc1ccc2cc(C(N)=O)/c(=N\NC(=O)c3ccccc3)oc2c1,6,-83,71*,34,-34,10,nt,nt,nt,nt,nt,nt,DNA binding=-16%
COc1cccc(NC(=O)CN(C)C(=O)CNC(=O)c2sc3ccccc3c2Cl)c1,7,67*,-43,-20,29,-56,0.89,0.89,1.4,-14,-29,-32,
CO[C@@H]1CN(C)C(=O)c2ccc(NC(=O)CC(F)(F)F)cc2OC[C@@H](C)N(C(C)=O)C[C@@H]1C,nt,nt,2,nt,nt,-6,nt,nt,nt,nt,nt,nt,
C[C@@H]1CN([C@@H](C)CO)C(=O)c2cc(C#CCN(C)C)cnc2O[C@@H]1CN(C)Cc1ccc(-c2ccccc2)cc1,nt,-8,35,nt,nt,nt,nt,nt,nt,nt,nt,nt,
C[C@H](CO)N1C[C@H](C)[C@H](CN(C)Cc2ccccn2)Oc2ncc(C#Cc3cccc(F)c3)cc2C1=O,nt,-13,4,nt,nt,nt,nt,nt,nt,nt,nt,nt,
COc1cccc(OCc2cc(C(=O)N(C)Cc3nc4ccccc4[nH]3)no2)c1,25,69*,-93,-60,66,-103,1.3,?,1.7,-2,-23,-18,
CCc1cc(C(=O)OC)c(NC(=O)c2ccoc2C)s1,1,-13,-6,0,-2,10,nt,nt,nt,nt,nt,nt,
[N-]=[N+]=NCCCNC(=O)Nc1ccccc1,nt,nt,-11,nt,nt,-11,nt,nt,nt,nt,nt,nt,
C/C=C/c1ccc(C2[C@@H]3CN(C(=O)Cc4ccccc4)C[C@H]2N3)cc1 (stereo partly drawn),nt,nt,55*!,nt,nt,-5,nt,nt,nt,nt,nt,nt,DNA binding=-2%
COc1ccc2c(=O)c3ccccc3oc2c1,2,58*,-110,-97,104*,nt,1.4,1,1.7,-11,-4,-16,
Nc1nc(SCc2ccccc2)sc1C(=O)N1CCCCC1,43*,60*,-58,nt,nt,-166,1.2,0.92,1.5,-10,-7,-10,

# High-throughput results from PubChem.
